PubChem BioAssay (NCATS)
Values without a mark were called inactive. Results filed as inconclusive are left out. A call without a number means that no potency is given here. The source made the active and inactive calls. Calls come from the whole dose curve; as a rule, active = well fitted curve in the direction sought with a large enough effect; inconclusive = small, poorly fitted or top-dose-only effect, or another doubt; inactive = no such curve, though single readings can be large; an effect the other way counts as inactive or inconclusive.

Key:
[1] = molecular target: Glutathione peroxidase 1 (Homo sapiens) (UniProt P07203); assay: Primary qHTS Assay for Inhibitors of Recombinant Selenoprotein Glutathione Peroxidase 1 (GPX1) (AID 1845191); note: nearly all actives have a fitted effect of over 65% in size
Sequence of Glutathione peroxidase 1 (Homo sapiens) (P07203 whole entry, looked up): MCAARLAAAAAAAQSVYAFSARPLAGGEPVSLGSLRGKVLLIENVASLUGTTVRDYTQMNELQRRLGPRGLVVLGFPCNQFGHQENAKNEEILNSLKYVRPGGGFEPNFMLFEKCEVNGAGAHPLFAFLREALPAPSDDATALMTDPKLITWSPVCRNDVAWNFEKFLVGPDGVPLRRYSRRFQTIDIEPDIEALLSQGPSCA
Summary of the method: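 NADPH consumption tracked by fluorescence at 340/450 nm between t=0 and t=15 min, room temperature. Final mix: 10 nM GPX1, 100 nM glutathione reductase, 1 mM GSH, 0.5 mM NADPH, 0.5 mM cumene hydroperoxide, 0.01% BSA; 30 min compound–enzyme preincubation.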

[2] = molecular target: Phospholipid hydroperoxide glutathione peroxidase GPX4 (Homo sapiens) (UniProt P36969); assay: Primary qHTS Assay for Inhibitors of Recombinant Selenoprotein Glutathione Peroxidase 4 (GPX4) (AID 1845192); note: nearly all actives have a fitted effect of over 65% in size
Sequence of Phospholipid hydroperoxide glutathione peroxidase GPX4 (Homo sapiens) (P36969 whole entry, looked up): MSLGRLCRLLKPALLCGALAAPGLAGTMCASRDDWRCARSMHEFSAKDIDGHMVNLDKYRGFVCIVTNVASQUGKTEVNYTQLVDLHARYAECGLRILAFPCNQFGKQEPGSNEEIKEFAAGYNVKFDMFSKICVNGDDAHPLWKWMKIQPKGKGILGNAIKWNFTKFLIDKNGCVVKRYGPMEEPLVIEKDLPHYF
Summary of the method: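 NADPH consumption followed by fluorescence at 340/450 nm, t=0 and after 15 min at room temperature. Reaction started with cumene hydroperoxide (0.5 mM final) after 30 min compound–GPX4 preincubation; final 200 nM GPX4, 100 nM GR, 1 mM GSH, 0.5 mM NADPH.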

[3] = molecular target: Luciferin 4-monooxygenase (Photinus pyralis) (UniProt P08659); assay: Primary firefly luciferase (FLuc) qHTS assay for identification of artifact compounds. (AID 1845220); note: nearly all actives have a fitted effect of over 60% in size; note: potency is the fitted concentration of half-maximal effect
Summary of the method: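 Compounds sat 15 min at room temperature with 10 uM luciferin and 10 uM ATP (pH 7.6 Tris acetate). Firefly luciferase (10 nM final) was then added, and luminescence was read 5 min later. Data normalized to no-enzyme and DMSO controls were Hill-fitted.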

[4] = Primary fluorescence-based thiol-reactive (MSTI) qHTS assay for identification of artifact compounds. (AID 1845221); note: nearly all actives have a fitted effect of over 65% in size; note: potency is the fitted concentration of half-maximal effect
Summary of the method: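 A multi-concentration qHTS design tested compounds against 4 uM MSTI, pH 7.4 phosphate-buffered saline. Plates were protected from light for 1 h at room temperature before imaging fluorescence.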

[5] = test system: Nanoluciferase (engineered Oplophorus gracilirostris luciferase); assay: Primary Nanoluciferase (NLuc) qHTS assay for identification of artifact compounds. (AID 1845222); note: series mostly up to about 54 µM
Summary of the method: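 Luminescence from secreted NLuc (filtered, 1:55-diluted S16 cell medium) read 5 min after Nano-Glo substrate; compounds preincubated 15 min, RT. Hill fits of inhibition normalized to DMSO and no-enzyme.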

[6] = Primary redox qHTS assay for identification of artifact compounds. (AID 1845223)
Summary of the method: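 Redox-cycling detection via DTT (250 uM final) oxidation coupled to Amplex Red (25 uM)/HRP (250 mU/mL) in HBSS. 15 min preincubation plus 30 min after DTT, room temperature. Ex/Em 525/598 nm; 4-parameter Hill fit against DMSO and 10 uM DA3003.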

Structure (SMILES) | Potency [1] | Potency [2] | Potency [3] | Potency [4] | Potency [5] | Potency [6]
CC(C)C[C@@H](N)C(=O)N[C@H]1C(=O)N[C@@H](CC(N)=O)C(=O)N[C@H]2C(=O)N[C@H]3C(=O)N[C@H](C(=O)N[C@H](C(=O)O)c4cc(O)cc(O)c4-c4cc3ccc4O)[C@H](O)c3ccc(c(Cl)c3)Oc3cc2cc(c3O[C@@H]2O[C@H](CO)[C@@H](O)[C@H](O)[C@H]2O[C@H]2C[C@](C)(N)[C@H](O)[C@H](C)O2)Oc2ccc(cc2Cl)[C@H]1O | inactive | inactive | inactive | inactive | inactive | inactive
CC(C)c1c(O)ccc2c1CC[C@H]1C(C)(C)CCC[C@]21C | inactive | inactive | inactive | inactive | inactive | inactive
O=C(NCc1nc2ccccc2c(=O)n1-c1ccc(F)cc1)Nc1ccc(Cl)c(C(F)(F)F)c1 | inactive | inactive | inactive | inactive | inactive | inactive
COc1ccc(NC(=O)C2C[C@H](C)CC[C@H]2C(C)C)cc1 (some centres undefined) | inactive | inactive | inactive | inactive | inactive | inactive
CCNC(=O)N1CCCN(c2ccc(C(=O)NCCc3ccc(Cl)cc3Cl)cc2NC(=O)c2cccc(Cl)c2)CC1 | inactive | inactive | inactive | inactive | inactive | inactive
COC(=O)c1cc2c(C(F)(F)F)cc(-c3ccccc3)cc2n1O | inactive | inactive | inactive | 2.67 µM (active) | inactive | inactive
CCCCOc1ccc(S(=O)(=O)n2c(C)nc3ccccc32)cc1 | inactive | inactive | inactive | inactive | inactive | inactive
CC(C)n1c(=O)c(C(=O)NC2CC3CCC(C2)N3C[C@@H](O)CN(C)S(C)(=O)=O)cc2ccccc21 (some centres undefined) | inactive | inactive | inactive | inactive | inactive | inactive
CNCc1cc(-c2ccccc2F)n(S(=O)(=O)c2cccnc2)c1 | inactive | inactive | inactive | inactive | inactive | inactive
COc1cc(O)cc(/C=C/c2cccc(O)c2)c1 | inactive | inactive | 10.7 µM (active) | 18.9 µM (active) | inactive | inactive
CC(=O)OC(C)(C)/C=C/C(=O)[C@](C)(O)[C@H]1C(O)C[C@@]2(C)[C@@H]3CC=C4[C@@H](C=C(O[C@@H]5O[C@H](CO)[C@@H](O)[C@H](O)[C@H]5O)C(=O)C4(C)C)[C@]3(C)C(=O)C[C@]12C (some centres undefined) | inactive | inactive | inactive | inactive | inactive | inactive
CCOC(=O)C1=Cc2ccc(C(F)(F)C(F)(F)F)cc2N=C(N)C1 | inactive | inactive | inactive | inactive | inactive | inactive
COc1ccc(Sc2ccc(NC(=O)c3ccccc3Cl)cc2C#N)cc1 | inactive | inactive | inactive | inactive | inactive | inactive
C=C(C=O)[C@]1(O)C[C@@]2(C)C(=CC1=O)C=C[C@H](OC(=O)/C=C/C=C/[C@H](C)CC)[C@@H]2C | inactive | inactive | inactive | inactive | inactive | inactive
C=C(C)C1=C[C@@]2(C)C(=CC1=O)CC[C@@H](O)[C@@H]2C | inactive | inactive | inactive | inactive | inactive | inactive
O=C(Nc1ccc(Cl)cc1)C1CCCN(C(=O)c2cccc(-c3ccco3)c2)C1 (centres undefined) | inactive | inactive | inactive | inactive | inactive | inactive
C=C[C@H](/C=C\c1ccc(O)cc1)c1ccc(O)cc1 | inactive | inactive | inactive | inactive | inactive | inactive
C=C1C(=O)O[C@@H]2C[C@H](C)C3=CC(=O)[C@H](O)[C@@]3(C)C[C@H]12 | inactive | inactive | inactive | 11.9 µM (active) | inactive | inactive
COc1ccc(-c2cnc3c(-c4cccc5ncccc45)cnn3c2)cc1 | inactive | inactive | inactive | inactive | inactive | inactive
CC(C)S(=O)(=O)NC[C@H](C)c1ccc(-c2ccc(CCNS(C)(=O)=O)cc2)cc1 | inactive | inactive | inactive | inactive | inactive | inactive
C/C=C\NC(=O)C1NC(=O)C(CC(N)=O)NC(=O)C(NC(=O)C(=O)C(C)CC)Cc2ccc(O)c(c2)-c2cccc3c2NC(=O)C3(O)C1O (centres undefined) | inactive | inactive | inactive | inactive | inactive | inactive
C=C1CCC2C(C)(C(=O)O)CCCC2(C)C1CCC1=CCOC1=O (centres undefined) | inactive | inactive | inactive | inactive | inactive | inactive
Cc1ccc(-c2ncc[nH]2)cc1NC(=O)c1ccc(OCc2ccccn2)cc1 | inactive | inactive | inactive | inactive | inactive | inactive
CS/C=C/C(=O)O[C@@H]1CCC2=CC(=O)C(=C(C)C)C[C@]2(C)[C@H]1C | inactive | inactive | inactive | inactive | inactive | inactive
